Assay [1] addresses human Protein Tyrosine Phosphatase Receptor Type M (PTPRM), PTPRM (gene 5797) (UniProt P28827). The experiment in a line: NVS_ENZ_hPTPRM: NovaScreen (NVS) Enzymatic Assay for human Protein Tyrosine Phosphatase Receptor Type M (PTPRM) (AID 2283215). An outline of the steps:
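Read-out is fluorescence after electrophoretic separation of substrate and product, taken 1.33 h post-dosing with recombinant enzyme. Compounds screened at 25 uM in duplicate, then concentration series for actives; activity as signal loss relative to DMSO.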

In assay [2] the target is human Sirtuin 2 (SIRT2), SIRT2 (gene 22933) (UniProt Q8IXJ6). Kind of assay: NVS_ENZ_hSIRT2: NovaScreen (NVS) Enzymatic Assay for human Sirtuin 2 (SIRT2) (AID 2283217). An outline of the steps:
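Single-point duplicate screen at 25 uM, then concentration-response (max 50 uM) for chemicals passing threshold. Enzyme activity of recombinant human SIRT2 measured after 1 hr by fluorescence with mobility-shift separation of product; DMSO baseline.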

The target in assay [3] is human SRC Proto-Oncogene, Non-receptor Tyrosine Kinase (SRC), SRC (gene 6714) (UniProt P12931). The experiment in a line: NVS_ENZ_hSRC: NovaScreen (NVS) Enzymatic Assay for human SRC Proto-Oncogene, Non-receptor Tyrosine Kinase (SRC) (AID 2283223). An outline of the steps:
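Compounds passing 30% inhibition at 25 uM (duplicate) were titrated to a top concentration of 50 uM. Enzyme activity read by fluorescence with mobility-shift substrate/product separation after 1 h; DMSO baseline.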

The target in assay [4] is human Rho Associated Coiled-coil Containing Protein Kinase 1 (ROCK1), ROCK1 (gene 6093) (UniProt Q13464). Kind of assay: NVS_ENZ_hROCK1: NovaScreen (NVS) Enzymatic Assay for human Rho Associated Coiled-coil Containing Protein Kinase 1 (ROCK1) (AID 2283214). An outline of the steps: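 Compounds first run in duplicate at 25 uM against recombinant human ROCK1, then followed in concentration series. Kinase activity was read 1 h post-dosing by fluorescence with mobility-shift separation, as signal loss relative to DMSO.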

In assay [5] the target is human Sirtuin 1 (SIRT1), SIRT1 (gene 23411) (UniProt Q96EB6). The experiment in a line: NVS_ENZ_hSIRT1: NovaScreen (NVS) Enzymatic Assay for human Sirtuin 1 (SIRT1) (AID 2283219). An outline of the steps:
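Cell-free recombinant SIRT1 with a fluorescent substrate; substrate and product separated by electrophoretic mobility shift and read by fluorescence intensity, 1 h after dosing. Primary screen at 25 uM in duplicate; hits re-run in concentration-response up to 50 uM, relative to DMSO.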

The target in assay [6] is human Tropomyosin Receptor Kinase A (TRKA), NTRK1 (gene 4914) (UniProt P04629). The experiment in a line: NVS_ENZ_hTrkA: NovaScreen (NVS) Enzymatic Assay for human Tropomyosin Receptor Kinase A (TRKA) (AID 2283224). The essentials:
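Compounds were screened at 25 uM in duplicate, then concentration series to a 50 uM top for those meeting threshold (e.g. 30% inhibition). Enzyme was recombinant human TrkA, incubated 1 h. Product formation was quantified by fluorescence after mobility-shift separation.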

The target of assay [7] is human Vascular Endothelial Growth Factor Receptor 3 (VEGFR3), FLT4 (gene 2324) (UniProt P35916). The experiment in a line: NVS_ENZ_hVEGFR3: NovaScreen (NVS) Enzymatic Assay for human Vascular Endothelial Growth Factor Receptor 3 (VEGFR3) (AID 2283229). An outline of the steps:
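Chemicals first run in duplicate at 25 uM, with actives re-tested in concentration series to a top of 50 uM. Recombinant VEGFR3 activity measured after 1 h via fluorescence with mobility-shift product separation; inhibition fitted relative to DMSO.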

For assay [8], the target named is human Vascular Endothelial Growth Factor Receptor 2 (VEGFR2), KDR (gene 3791) (UniProt P35968). Kind of assay: NVS_ENZ_hVEGFR2: NovaScreen (NVS) Enzymatic Assay for human Vascular Endothelial Growth Factor Receptor 2 (VEGFR2) (AID 2283230). An outline of the steps: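 Cell-free recombinant VEGFR2 kinase, fluorescent substrate with electrophoretic mobility-shift separation; read 1 h after dosing. Screened at 25 uM in duplicate, hits to concentration-response up to 50 uM; loss-of-signal versus DMSO.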

In assay [9] the target is Adenosine receptor A1 (Bos taurus) (UniProt P28190). Kind of assay: NVS_GPCR_bAdoR_NonSelective: NovaScreen (NVS) G Protein-Coupled Receptor Assay for bovine Adenosine Receptor (AdoR), Non-selective Binding (AID 2283244). An outline of the steps:
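Cell-free binding with membranes from bovine striatum: radioligand displaced by test chemical, read after 1 h by filtration and scintillation. Single-point 25 uM duplicate primary, 50 uM top concentration in follow-up curves, DMSO baseline.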

Assay [10] has as its target rabbit Imidazoline 2 Central (I2C), CKB (gene 100009085) (UniProt P00567). The experiment in a line: NVS_ENZ_rabI2C: NovaScreen (NVS) Enzymatic Assay for rabbit Imidazoline 2 Central (I2C) (AID 2283228). The essentials: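 Rabbit brain membranes, cell-free; readout by filter-based scintillation counting 1.5 hours after dosing, loss of signal vs DMSO. Initial duplicate test at 25 uM, then concentration-response with 50 uM top concentration.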

Assay [11] concerns the target human Vascular Endothelial Growth Factor Receptor 1 (VEGFR1), FLT1 (gene 2321) (UniProt P17948). The experiment in a line: NVS_ENZ_hVEGFR1: NovaScreen (NVS) Enzymatic Assay for human Vascular Endothelial Growth Factor Receptor 1 (VEGFR1) (AID 2283226). An outline of the steps:
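Kinase activity of recombinant human VEGFR1 was read by fluorescence after electrophoretic separation of product from substrate, 1 h post-dosing; initial duplicate single-point testing at 25 uM, followed by concentration-series follow-up, with DMSO as baseline.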

In assay [12] the target is human Sirtuin 3 (SIRT3), SIRT3 (gene 23410) (UniProt Q9NTG7). The experiment in a line: NVS_ENZ_hSIRT3: NovaScreen (NVS) Enzymatic Assay for human Sirtuin 3 (SIRT3) (AID 2283222). The essentials: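 Cell-free enzyme assay with recombinant protein and fluorescent substrate, product separated by electrophoretic mobility shift; read 1 hour after dosing. Screened in duplicate at 25 uM, then singleton concentration-response up to 50 uM; loss of signal versus DMSO.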

In assay [13] the test system is bovine Angiotensin II Receptor Type 2 (AT2), gene 407157. Kind of assay: NVS_GPCR_bAT2: NovaScreen (NVS) G Protein-Coupled Receptor Assay for bovine Angiotensin II Receptor Type 2 (AT2) (AID 2283240). The essentials: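 Radioligand displacement on bovine cerebellar membranes, 1 hour incubation, filter-based scintillation counting; loss of signal vs DMSO. Duplicate single-point screen at 25 uM, then concentration-response to 50 uM maximum.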

Assay [14] has as its target sheep Cyclooxygenase-2 (Cox2), PTGS2 (gene 443460) (UniProt P79208). Kind of assay: NVS_ENZ_oCOX2: NovaScreen (NVS) Enzymatic Assay for sheep Cyclooxygenase-2 (Cox2) (AID 2283231). The essentials:
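Ovine placental enzyme, cell-free; chemical added, 0.66 h, absorbance (colorimetric). Screen 25 uM in duplicate; ≥threshold hits titrated, top 50 uM. Inhibition = signal loss vs DMSO.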

Assay [15] is described as follows: NVS_GPCR_bNPY_NonSelective: NovaScreen (NVS) G Protein-Coupled Receptor Assay for bovine Neuropeptide Y (NPY) Receptor, Non-selective Binding (AID 2283245). The essentials:
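Displacement of radioligand from bovine hippocampal membrane receptors, read by filtration and scintillation counting after 1 hour. Concentration-response to a top of 50 uM followed a 25 uM duplicate primary screen. Loss of signal versus DMSO.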

Inconclusive results are not listed. The source made the active and inactive calls. How the source made its calls: active means hit-call score of the fitted dose curve at least 0.9, where 1 is the maximum; inconclusive means response in the unintended direction; inactive means score below 0.9.

Sequence of human Tropomyosin Receptor Kinase A (TRKA), NTRK1 (gene 4914) (P04629 whole entry, looked up): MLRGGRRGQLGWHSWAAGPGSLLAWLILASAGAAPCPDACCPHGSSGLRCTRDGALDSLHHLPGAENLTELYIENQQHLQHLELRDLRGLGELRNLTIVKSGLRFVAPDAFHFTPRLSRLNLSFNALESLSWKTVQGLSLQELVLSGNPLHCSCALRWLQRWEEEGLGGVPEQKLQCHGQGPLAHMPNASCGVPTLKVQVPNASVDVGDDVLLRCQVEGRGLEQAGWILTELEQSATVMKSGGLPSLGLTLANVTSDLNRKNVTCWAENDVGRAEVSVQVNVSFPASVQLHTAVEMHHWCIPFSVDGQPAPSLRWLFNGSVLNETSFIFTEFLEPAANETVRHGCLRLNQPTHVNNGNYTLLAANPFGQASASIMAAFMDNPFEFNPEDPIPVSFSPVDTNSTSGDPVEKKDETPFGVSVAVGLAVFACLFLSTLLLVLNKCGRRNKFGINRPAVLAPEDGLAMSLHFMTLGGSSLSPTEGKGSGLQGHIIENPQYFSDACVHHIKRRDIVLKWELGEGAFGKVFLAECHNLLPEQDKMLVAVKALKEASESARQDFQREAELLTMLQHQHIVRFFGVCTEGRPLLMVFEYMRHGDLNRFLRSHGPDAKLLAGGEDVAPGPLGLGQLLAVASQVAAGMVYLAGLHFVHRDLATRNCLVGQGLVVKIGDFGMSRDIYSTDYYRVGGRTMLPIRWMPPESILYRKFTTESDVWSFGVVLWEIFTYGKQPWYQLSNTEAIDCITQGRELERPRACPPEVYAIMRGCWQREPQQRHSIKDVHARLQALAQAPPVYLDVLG
Sequence of human SRC Proto-Oncogene, Non-receptor Tyrosine Kinase (SRC), SRC (gene 6714) (P12931 whole entry, looked up): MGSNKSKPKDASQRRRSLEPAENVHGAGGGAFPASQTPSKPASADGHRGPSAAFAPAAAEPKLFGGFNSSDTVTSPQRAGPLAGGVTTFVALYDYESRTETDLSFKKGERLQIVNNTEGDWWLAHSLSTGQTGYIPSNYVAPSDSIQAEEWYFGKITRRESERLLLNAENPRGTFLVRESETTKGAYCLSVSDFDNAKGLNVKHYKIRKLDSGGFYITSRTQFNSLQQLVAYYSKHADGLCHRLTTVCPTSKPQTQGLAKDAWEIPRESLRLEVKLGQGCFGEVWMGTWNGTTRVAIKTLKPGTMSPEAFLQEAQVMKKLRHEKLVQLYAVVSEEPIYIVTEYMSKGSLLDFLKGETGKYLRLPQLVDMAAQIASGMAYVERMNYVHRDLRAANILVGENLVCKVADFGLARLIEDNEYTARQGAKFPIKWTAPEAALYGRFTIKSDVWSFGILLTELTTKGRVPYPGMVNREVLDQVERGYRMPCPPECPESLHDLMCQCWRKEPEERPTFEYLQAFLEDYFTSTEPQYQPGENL
Sequence of human Protein Tyrosine Phosphatase Receptor Type M (PTPRM), PTPRM (gene 5797) (P28827 whole entry, looked up): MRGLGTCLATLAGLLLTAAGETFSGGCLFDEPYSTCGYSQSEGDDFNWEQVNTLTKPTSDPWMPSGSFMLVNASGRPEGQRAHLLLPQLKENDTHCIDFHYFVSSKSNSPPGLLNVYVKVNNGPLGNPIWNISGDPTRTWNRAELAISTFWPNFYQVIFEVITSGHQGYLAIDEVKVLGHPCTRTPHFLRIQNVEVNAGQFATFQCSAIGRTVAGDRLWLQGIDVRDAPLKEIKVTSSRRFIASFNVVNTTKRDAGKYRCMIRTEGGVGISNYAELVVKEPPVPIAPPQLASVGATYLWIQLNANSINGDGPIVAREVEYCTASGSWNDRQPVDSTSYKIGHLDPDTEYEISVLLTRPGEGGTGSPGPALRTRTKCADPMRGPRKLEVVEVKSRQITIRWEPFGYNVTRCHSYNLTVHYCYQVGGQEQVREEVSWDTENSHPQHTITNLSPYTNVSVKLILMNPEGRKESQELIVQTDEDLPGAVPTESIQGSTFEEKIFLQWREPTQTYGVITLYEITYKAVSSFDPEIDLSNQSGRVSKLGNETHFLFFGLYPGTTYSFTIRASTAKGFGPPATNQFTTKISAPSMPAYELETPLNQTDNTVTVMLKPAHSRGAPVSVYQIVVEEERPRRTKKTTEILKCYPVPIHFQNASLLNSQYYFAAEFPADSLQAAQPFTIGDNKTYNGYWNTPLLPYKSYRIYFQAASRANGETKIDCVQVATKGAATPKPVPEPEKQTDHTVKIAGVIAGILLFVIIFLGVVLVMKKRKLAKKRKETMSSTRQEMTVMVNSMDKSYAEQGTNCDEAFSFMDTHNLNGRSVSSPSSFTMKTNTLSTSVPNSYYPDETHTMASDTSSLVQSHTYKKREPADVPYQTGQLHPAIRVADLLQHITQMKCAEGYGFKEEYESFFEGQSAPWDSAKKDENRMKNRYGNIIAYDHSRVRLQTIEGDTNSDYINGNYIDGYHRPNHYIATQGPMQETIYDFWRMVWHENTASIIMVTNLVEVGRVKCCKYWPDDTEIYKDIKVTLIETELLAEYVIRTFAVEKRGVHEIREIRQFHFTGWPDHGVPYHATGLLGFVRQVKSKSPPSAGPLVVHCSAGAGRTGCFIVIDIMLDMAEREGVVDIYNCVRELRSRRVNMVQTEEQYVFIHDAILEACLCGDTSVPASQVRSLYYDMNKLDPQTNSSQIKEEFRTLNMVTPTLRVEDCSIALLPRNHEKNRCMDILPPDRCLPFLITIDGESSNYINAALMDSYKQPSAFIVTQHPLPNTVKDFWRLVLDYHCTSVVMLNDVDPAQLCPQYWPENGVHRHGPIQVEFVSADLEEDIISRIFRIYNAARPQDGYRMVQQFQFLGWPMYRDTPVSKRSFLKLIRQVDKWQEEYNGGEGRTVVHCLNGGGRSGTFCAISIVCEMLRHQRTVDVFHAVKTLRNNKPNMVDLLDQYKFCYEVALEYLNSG
Sequence of human Sirtuin 2 (SIRT2), SIRT2 (gene 22933) (Q8IXJ6 whole entry, looked up): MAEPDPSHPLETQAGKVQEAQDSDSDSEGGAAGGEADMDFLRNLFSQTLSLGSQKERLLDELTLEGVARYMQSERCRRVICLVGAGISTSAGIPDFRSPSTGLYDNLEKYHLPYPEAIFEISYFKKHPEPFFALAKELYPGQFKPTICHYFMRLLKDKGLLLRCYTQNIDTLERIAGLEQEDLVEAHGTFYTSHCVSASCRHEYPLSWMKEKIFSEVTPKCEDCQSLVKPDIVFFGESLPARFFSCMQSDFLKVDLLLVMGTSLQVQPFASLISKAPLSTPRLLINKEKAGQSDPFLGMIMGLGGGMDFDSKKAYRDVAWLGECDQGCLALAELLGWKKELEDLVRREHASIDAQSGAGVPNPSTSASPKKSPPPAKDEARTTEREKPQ
Sequence of human Sirtuin 3 (SIRT3), SIRT3 (gene 23410) (Q9NTG7 whole entry, looked up): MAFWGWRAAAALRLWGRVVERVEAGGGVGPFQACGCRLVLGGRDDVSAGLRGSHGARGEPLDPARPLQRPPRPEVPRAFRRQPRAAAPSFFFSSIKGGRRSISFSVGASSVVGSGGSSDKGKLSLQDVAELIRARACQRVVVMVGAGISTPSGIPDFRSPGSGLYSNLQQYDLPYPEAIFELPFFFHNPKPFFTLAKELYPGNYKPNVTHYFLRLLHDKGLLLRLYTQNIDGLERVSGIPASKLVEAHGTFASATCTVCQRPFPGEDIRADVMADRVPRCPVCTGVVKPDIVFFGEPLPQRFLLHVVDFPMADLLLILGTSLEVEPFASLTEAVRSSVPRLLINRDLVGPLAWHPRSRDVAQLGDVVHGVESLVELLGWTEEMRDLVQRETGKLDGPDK
Sequence of human Sirtuin 1 (SIRT1), SIRT1 (gene 23411) (Q96EB6 whole entry, looked up): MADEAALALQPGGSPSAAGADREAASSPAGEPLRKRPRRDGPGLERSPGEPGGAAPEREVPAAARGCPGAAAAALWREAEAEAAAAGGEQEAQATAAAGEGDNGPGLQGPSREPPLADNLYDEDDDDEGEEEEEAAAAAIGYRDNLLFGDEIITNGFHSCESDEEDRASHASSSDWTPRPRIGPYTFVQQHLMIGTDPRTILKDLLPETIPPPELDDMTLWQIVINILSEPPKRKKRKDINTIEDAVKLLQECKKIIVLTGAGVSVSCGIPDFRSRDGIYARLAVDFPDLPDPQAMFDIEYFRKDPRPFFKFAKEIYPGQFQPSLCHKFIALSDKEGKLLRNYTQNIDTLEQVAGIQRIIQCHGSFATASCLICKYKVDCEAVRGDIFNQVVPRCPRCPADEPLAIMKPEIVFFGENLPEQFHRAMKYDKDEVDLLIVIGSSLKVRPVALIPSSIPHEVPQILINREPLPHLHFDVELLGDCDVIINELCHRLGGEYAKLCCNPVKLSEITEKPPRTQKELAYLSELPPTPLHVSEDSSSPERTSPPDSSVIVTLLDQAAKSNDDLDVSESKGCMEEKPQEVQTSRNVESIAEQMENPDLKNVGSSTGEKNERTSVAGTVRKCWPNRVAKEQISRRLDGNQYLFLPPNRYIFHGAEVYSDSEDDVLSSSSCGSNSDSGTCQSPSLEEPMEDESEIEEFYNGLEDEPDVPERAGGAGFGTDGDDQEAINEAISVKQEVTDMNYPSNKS
Sequence of rabbit Imidazoline 2 Central (I2C), CKB (gene 100009085) (P00567 whole entry, looked up): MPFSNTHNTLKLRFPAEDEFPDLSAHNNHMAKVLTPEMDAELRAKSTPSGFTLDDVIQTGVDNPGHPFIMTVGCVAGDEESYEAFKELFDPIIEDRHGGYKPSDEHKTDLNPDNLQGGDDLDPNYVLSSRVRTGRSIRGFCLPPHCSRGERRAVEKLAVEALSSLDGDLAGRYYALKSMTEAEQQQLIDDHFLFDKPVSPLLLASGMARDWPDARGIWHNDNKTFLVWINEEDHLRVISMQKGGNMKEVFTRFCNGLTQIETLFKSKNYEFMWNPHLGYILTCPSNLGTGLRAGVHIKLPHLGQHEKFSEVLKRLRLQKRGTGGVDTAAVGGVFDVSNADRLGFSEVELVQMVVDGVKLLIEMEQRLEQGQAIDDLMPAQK
Sequence of Adenosine receptor A1 (Bos taurus) (P28190 whole entry, looked up): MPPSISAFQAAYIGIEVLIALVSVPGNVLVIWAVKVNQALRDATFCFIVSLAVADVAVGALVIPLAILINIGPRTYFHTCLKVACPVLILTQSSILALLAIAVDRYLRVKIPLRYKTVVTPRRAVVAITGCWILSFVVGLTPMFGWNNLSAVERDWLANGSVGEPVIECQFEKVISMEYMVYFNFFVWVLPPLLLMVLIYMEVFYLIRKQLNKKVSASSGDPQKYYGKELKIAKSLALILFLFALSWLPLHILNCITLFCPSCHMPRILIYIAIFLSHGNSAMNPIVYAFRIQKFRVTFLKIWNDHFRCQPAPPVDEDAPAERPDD

In the case of `O=C(O)c1ccc2c(c1)nc(C(=O)NC1CCN(C3CC3)CC1)n2Cc1cc(-c2ccc(Cl)s2)on1`, the result in [1], in assay [2] and in assay [3] was inactive.
With `CCN(CC)C(=S)SSC(=S)N(CC)CC`, the result in assay [4], in [5], in [6], in [7], in assay [8] and in [9] was inactive.
As for `Cn1c(=O)c2[nH]cnc2n(C)c1=O`, the outcome in [3] was inactive.
Take `c1ccc2ncccc2c1`: in assay [1], the outcome was inactive. For the same compound, the AC50 in assay [10] is 6.6 µM (active).
As for `O=c1[nH]cnc2c1ncn2[C@H]1CC[C@@H](CO)O1`, the compound was called inactive in [4], in assay [1], in [5], in assay [3], in assay [6] and in [7].
As to `O=C(NO)C1(NS(=O)(=O)c2ccc(Oc3ccc(F)cc3)cc2)CCOCC1`, the result in assay [11] and in assay [7] was inactive.
On to `CC(C)c1nnc2ccc(-c3ocnc3-c3cc(F)ccc3F)cn12`, for which the call in assay [5] and in assay [12] was inactive.
`NNC(=O)c1ccncc1`: in assay [5], the call was inactive.
Regarding `Cn1cc[nH]c1=S`, the outcome in assay [5] and in [12] was inactive.
`CC(=O)c1ccccc1`: the compound was classed as inactive in assay [4] and in [5].
On to `CCCCCCCC/C=C\CCCCCCCC(=O)OC[C@@H](O)[C@H]1OC[C@H](O)[C@H]1O`, for which the result in [2], in [5], in assay [3], in assay [11], in assay [7] and in assay [13] was inactive. In addition, the AC50 in assay [8] was 40.7 µM (active).
As to `Cc1ncc([C@@H](CCCCCCc2ccc3c(n2)NCCC3)CC(=O)O)cn1`, the outcome in assay [1], in assay [2], in [5], in assay [12], in [7] and in assay [8] was inactive. Further, the AC50 in assay [14] is 29 µM (active).
Consider `Cc1nccn1-c1ccc(Sc2cccc(C3(C(N)=O)CCOCC3)c2)cc1`, for which the AC50 in assay [10] was 9.43 µM (active).
In the case of `CCCCCCOC(=O)CC(CC(=O)OCCCCCC)(OC(=O)CCC)C(=O)OCCCCCC`, in assay [5], the compound was called inactive.
As to `NC(=O)N(O)[C@@H]1COc2cc(OCc3ccccc3)ccc21`, the AC50 in assay [10] was 19.9 µM (active).
For `CCOc1ccc2[nH]cc(C(=O)NCc3ccccc3)c(=O)c2n1`, the compound was called inactive in assay [1].
As for `CCCC(CCC)C(=O)O`, the outcome in assay [4], in [2], in [5], in assay [12], in assay [3] and in assay [6] was inactive. For the same compound, the compound was classed as inactive in assay [7] and in assay [15].

As a reminder, the AC50 is the concentration at which the activity in the assay is half-maximal.

For the origin of these results see PubChem BioAssay (EPA / NIEHS).
